High-throughput results from PubChem.
Only some compounds are listed: those with a hit (about 5.7% of all), similar ones and a draw of the others.
ATXN2 expr inh = ATXN2 expression inhibition; Potency, µM (top dose mostly 57 µM), inactives show top-dose activity change, negative = inhibition, usual class: inhibitors; HEK-293 ATXN2-luciferase reporter, luminescence, 24 h; AID 1745845; hit rate 0.72% among 360,000; also: potency is read from the fitted curve at half-maximal effect; % is scaled to controls: 0 for no effect and ±100 for the full control effect; nearly all actives have a fitted effect of over 55% in size
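ATXN2-luciferase reporter cells (luciferase flanked by upstream and downstream ATXN2 gene portions) were treated 24 h at 37 °C with compounds at up to 57 uM. SteadyGlo luminescence gave expression; GF-AFC fluorescence gave viability.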
S2 tox = viability counter-screen for ATXN expression inhibitors. S2 cells (HEK-293 line with an ATXN2-luciferase reporter) viability, CellTiter-Fluor protease fluorescence, 24 h. Potency, µM (highest dose often 56.7 µM), most hits filed as cytotoxic. hit rate 0.49% among 400,000; also: potency is read from the fitted curve at half-maximal effect; nearly all actives have a fitted effect of over 40% in size
HepG2 viability = HepG2 cytotoxicity, counter-screen for TGF-b inhibitors; hit rate 0.76% among 410,000; HepG2 CAGA-GFP viability, ATP luminescence, 18 h; Potency, µM (series often up to 46.1 µM), without a hit: at the highest dose activity change, negative = cytotoxicity, usual class: cytotoxic; also: potency is read from the fitted curve at half-maximal effect
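HepG2 CAGA-GFP cells (1000/well, DMEM with 1% FBS) received compound, then TGF-beta at 500 pg/mL final, and were incubated 18 hours at 37 degrees C. Viability was read by CellTiter-Glo luminescence. Media-only wells were set as complete cell-killing and DMSO as no toxicity.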
TGFb inhibitor = TGF-b pathway inhibition; AID 588855; HepG2 CAGA-GFP TGF-b/SMAD3 reporter, GFP fluorescence, 18 h; TGF-beta stimulated, 500 pg/mL final; Potency, µM (titrated, usually from 46.1 µM), inactives show at the highest dose activity, negative = inhibition, hits mostly inhibitors; hit rate 1.2% among 410,000; also: potency is read from the fitted curve at half-maximal effect; % is scaled to controls: 0 for no effect and ±100 for the full control effect; nearly all actives have a fitted effect of over 65% in size
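Inhibition of TGF-beta-driven CAGA-GFP reporter expression in HEPG2 cells is measured by cellular GFP fluorescence after 18 h stimulation with 500 pg/mL recombinant TGF-beta in 1% FBS medium at 37 degrees C.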
IL-1B inflam inh = inflammasome signaling inhibition, IL-1 beta readout. THP-1 LPS/ATP IL-1B secretion, AlphaLISA, 16 h; hits give low values. activity change, % at 57.5 µM. hit rate 4.7% among 360,000; in the data active = activity change below about -50%; inconclusive = mostly about -30% to -49%; also: % is scaled to controls: 0 for no effect and ±100 for the full control effect
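THP-1 cells pretreated 1 hr with compounds (up to 57.5 uM final), then stimulated with LPS (250 ng/mL final) plus ATP (1.25 mM final); secreted IL-1B measured by AlphaLISA after 16 hr, decreased signal indicating inhibition.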
Starred values were filed as active, the others as inactive; i = inactive; ? = inconclusive; nt = no result shown; [ ] = dose if it differs, or a comment. Unless noted, calls follow the shape of the dose curve; as a rule, active = well fitted curve in the direction sought with a large enough effect; inconclusive = small, poorly fitted or top-dose-only effect, or another doubt; inactive = no such curve, though single readings can be large; an effect the other way counts as inactive or inconclusive.

SMILES | ATXN2 expr inh | S2 tox | HepG2 viability | TGFb inhibitor | IL-1B inflam inh
Cc1cccc(NS(=O)(=O)c2ccc3c(c2)CCN3C(=O)C2CCC2)c1 | ? | ? | -17.7% | ? | nt
Cc1ccc(NC(=S)N(CCN2CCOCC2)Cc2ccccc2F)cc1 | -16.3% | i | -1.2% | 4.8% | 1.8
Cc1ccc(S(=O)(=O)NN2C(=O)c3ccccc3NC2c2ccccn2)cc1 (stereo not drawn) | 2.1% | i | -0.4% | -1.3% | -111.5*
Cc1ccc2c(c1)[C@H]1[C@H](CO2)[C@H](c2ccccc2)[C@]2(C)C(=O)Nc3cc(F)c(F)cc3C(=O)N12 | ? | i | -10.6% | -1.9% | ?
Cn1c(CCN2CCN(c3ccccn3)CC2)nc2cc(NS(=O)(=O)c3ccccc3)ccc21 | -15.0% | ? | 2.7% | ? | -4.0
COc1ccc(Nc2nc(N)nc(CSC(=S)N3CCCCC3)n2)cc1 | nt | i | -10.6% | -6.0% | -5.9
Cc1c(Cl)cccc1NC(=O)CSCC(N)=O | -0.9% | i | -6.0% | 19.2% | 21.9
CCN1CCC(O)(/C=C/c2ccc(C(C)C)cc2)C(C(=O)/C=C/c2ccc(C(C)C)cc2)C1 (stereo not drawn) | ? | nt | 12.6µM* | 8.91µM* | -116.9*
COc1ccc(C(CNC(=O)c2oc3ccc(C)cc3c2C)N2CCOCC2)cc1 (stereo not drawn) | nt | nt | 6.6% | -14.8% | nt
O=C(CCl)Nc1ccc2c(c1)OCO2 | -16.2% | nt | -52.2% | -15.2% | -97.4*
COc1cccc(N2CCN(C(=O)CCCCCNc3nc(=S)[nH]c4ccccc34)CC2)c1 | nt | i | -1.4% | ? | -174.9*
CCCNC(=O)Cn1c(=O)c2cccn2c2cccnc21 | nt | nt | -5.4% | 0.1% | nt
O=C(C[n+]1cccc2cccc(O)c21)c1ccccc1 | nt | nt | 1.9% | 26.9% | nt
CN(C)S(=O)(=O)c1ccc2c(c1)N(CC(=O)N1CCN(c3cccc(Cl)c3)CC1)CCS2 | -6.6% | i | -26.1% | 20.8% | nt
Nc1ccc(C(=O)N/N=C/c2cn(Cc3ccccc3F)c3ccccc23)cc1 | -25.8% | i | -16.0% | 0.0% | -66.7*
C=CCNC(=O)/C(C#N)=C/c1ccc(OS(=O)(=O)c2ccc(C)cc2)c(OC)c1 | ? | i | -70.3% | ? | -78.6*
Cc1ccc(-c2nn(CC(=O)NC3CCCC3)c3c2cnc2ccc(F)cc23)cc1C | 23.6% | ? | -2.6% | -0.2% | nt
COCCn1c(C)cc(C2=NNC(=NC3CC3)SC2)c1C | 0.212µM* | ? | 10µM* | 8.3% | -2.5
O=C(Nc1ccc(Cl)cc1)N1CCCN(Cc2ccc(F)cc2)C1 | ? | ? | 11.2µM* | ? | ?
COc1ccc(CCNC(=S)NCc2ccc(Cl)c(Cl)c2)cc1OC | -27.4% | i | -8.1% | ? | -85.3*
Cc1cccc(OCC(=O)Nc2ccc(OCc3cc(=O)n4cc(C)ccc4n3)cc2)c1 | nt | nt | -0.9% | 14.1% | nt
C=CC[n+]1c(-c2ccc(OC)c(OC)c2)csc1NNC(=O)Nc1ccccc1 | ? | ? | -38.2% | ? | -74.6*
O=C(Nc1cccnc1)c1ccc(Cl)c(S(=O)(=O)N2CCOCC2)c1 | 9.4% | i | 2.8% | -20.2% | 50.7
O=C(COc1ccccc1F)Nc1ccc2nc(SCC(=O)N3CCOCC3)sc2c1 | nt | nt | -24.2% | -18.0% | nt
O=C(CCOc1ccccc1)N(Cc1cccnc1)c1nc2c(F)cccc2s1 | nt | nt | -98.6% | 15.8µM* | nt
SMILES | ATXN2 expr inh | S2 tox | HepG2 viability | TGFb inhibitor | IL-1B inflam inh
Cc1ccc(NC(=S)N(CCN(C)C)C(C)c2ccco2)cc1Cl (stereo not drawn) | nt | i | -9.6% | 17.8µM* | -9.0
CCOC(=O)c1cnc(-n2nc(C)cc2C)nc1NCc1ccccc1 | ? | ? | -37.6% | ? | -111.4*
C[C@]12C=CC(=O)C=C1CC[C@@H]1[C@H]3C[C@@H](O)[C@](O)(C(=O)CO)[C@@]3(C)C[C@H](O)[C@]12F | nt | i | nt | nt | nt
O=C(CNC(=O)c1ccccc1)N/N=C/c1ccc([N+](=O)[O-])s1 | ? | ? | 14.1µM* | 11.2µM* | ?
COc1ccc(OC)c(NC(=O)c2cnn(-c3ccc(C)cc3)c2C2CCNCC2)c1 | -1.6% | i | -40.5% | -0.7% | nt
Cc1ccc(S(=O)(=O)N(C)C)cc1NC(=S)NC(C)CCC(C)C (stereo not drawn) | -0.3% | i | -31.3% | -29.8% | 18.2
CC(=O)NC1=C(C#N)CCC1 | nt | nt | -16.3% | -9.5% | nt
O=C(Cc1ccccc1)NNC(=O)Nc1cccc(Cl)c1 | 0.8% | i | 2.2% | 14.5% | -17.7
COc1ccc(CNC(=O)c2cc(-c3cc(C)cc(C)c3O)n[nH]2)cc1 | nt | i | -29.5% | ? | -68.5*
NS(=O)(=O)c1cc2c(cc1Cl)CN(C1CCCCC1)C2=O | 8.3% | i | nt | nt | nt
CCN(CC(=O)Nc1ccccc1C(F)(F)F)C(=O)c1cc2c(s1)CCCCC2 | 2.5% | i | -9.6% | -21.3% | -53.2*
COc1ccc(Nc2nc(N)nc(CSC(=S)N3CCCCC3C)n2)cc1 (stereo not drawn) | -8.0% | i | -22.3% | -20.8% | -62.0*
CC(=O)Nc1ccc(NC(=O)c2nc(S(=O)(=O)Cc3cccc(C)c3)ncc2Cl)cc1 | ? | ? | -147.4% | ? | -100.1*
CCC(CC)COC(=O)C1=C(C)NC(=O)NC1c1ccc(N(C)C)cc1 (stereo not drawn) | nt | i | 7.94µM* | ? | ?
O=C(NCC1Cc2cccc(-c3cncnc3)c2O1)C1CC1 (stereo not drawn) | nt | i | nt | nt | nt
COCCn1c(C)cc(C(=O)CSc2nc3ccccc3c(=O)n2Cc2ccco2)c1C | 15.1% | i | 21.9% | -2.6% | 3.8
CN(C)C(=O)CCC(=O)NCC1Cc2cccc(-c3ccccc3C(F)(F)F)c2O1 (stereo not drawn) | nt | i | nt | nt | nt
COc1ccc(C(=O)Nc2ccc(C)cn2)c(OC)c1 | 3.16µM* | i | -36.1% | 4.1% | -10.2
CCOC(=O)CN(Cc1cc(OC)cc(N(C)C)c1OC)C(=O)C1CC(CO[Si](C)(C)C(C)(C)C)=CN1C(=O)OC(C)(C)C (stereo not drawn) | nt | nt | -14.5% | ? | nt
Cc1ccc(S(=O)(=O)NNC(=O)c2ccc(C(=O)N(c3ccccc3)c3ccccc3)cc2)cc1 | nt | nt | -16.7% | -22.5% | nt
Cc1ccc(NC(=O)CN2C(=O)COc3ccc(S(=O)(=O)N4CCCC4)cc32)cc1C | 4.7% | ? | 4.2% | 7.9% | -51.8*
CN(Cc1ccccc1)c1ccc(C(=O)O)cc1[N+](=O)[O-] | -3.0% | i | -33.4% | 5.5% | -1.4
Cc1ccc(-c2nc3n(n2)Cc2ccccc2-3)cc1 | -33.4% | i | -54.5% | -24.0% | -19.9
